Assay [1] has as its target human RAR-related Orphan Receptor gamma (RORg), RORC (gene 6097) (UniProt P51449). Description: ATG_RORg_TRANS: Attagene TRANS-FACTORIAL HepG2 Assay for human RAR-related Orphan Receptor gamma (RORg) (AID 2283011; active = hit-call score of the fitted dose curve at least 0.9, where 1 is the maximum). In a few lines: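 Readout: reporter transcript induction (RT-PCR, fluorescent primer extension, capillary electrophoresis) after 24 h compound exposure of transiently transfected HepG2 cells carrying a RORg-Gal4 chimera and GAL4-UAS reporters; DMSO served as baseline, with increasing signal fitted.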

Read-out in assay [2]: E-selectin (Homo sapiens) (UniProt P16581)
Description: BSK_3C_Eselectin: BioMAP Diversity Plus: 3C Assay for Eselectin Biomarker Activity (AID 2283015).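 For outcome: cell surface E-selectin protein quantified by ELISA 24 h after dosing.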 Conditions: primary human endothelial cells (HUVEC); actives raise or lower the signal. In a few lines: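 Primary human umbilical vein endothelial cells (3C system) were dosed with chemical and cell-surface E-selectin measured by ELISA 24 h later. Bidirectional curve fitting used DMSO as negative control and baseline.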

Read-out in assay [3]: Interleukin-1 alpha (IL1a), IL1A (gene 3552)
As to the kind of experiment: BSK_BE3C_IL1a: BioMAP Diversity Plus: BE3C Assay for Interleukin-1 alpha (IL1a) Biomarker Activity (AID 2283016). Conditions: primary human bronchial epithelial cells; actives raise or lower the signal. Summed up: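 BE3C primary human bronchial epithelium; cpd 24 h; IL-1a by ELISA; bidirectional fit vs DMSO; parallel SRB (0.1% SRB, 10% TCA fix, 560 nm) for cytotoxicity.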

Read-out in assay [4]: Monocyte Chemoattractant Protein-1 (MCP1), CCL2 (gene 6347)
Description: BSK_3C_MCP1: BioMAP Diversity Plus: 3C Assay for Monocyte Chemoattractant Protein-1 (MCP1) Biomarker Activity (AID 2283017). Conditions: primary human endothelial cells (HUVEC); actives raise or lower the signal. In a few lines:
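Primary human umbilical vein endothelial cells (3C system) were exposed to test chemical for 24 h, after which MCP-1 was quantified by ELISA. Activity was fitted bidirectionally against DMSO as negative control and baseline.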

Read-out in assay [5]: Monocyte Chemoattractant Protein-1 (MCP1), CCL2 (gene 6347)
Description: BSK_4H_MCP1: BioMAP Diversity Plus: 4H Assay for Monocyte Chemoattractant Protein-1 (MCP1) Biomarker Activity (AID 2283018). Conditions: primary human endothelial cells (HUVEC); actives raise or lower the signal. Summed up: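 ELISA read-out of MCP-1 from human vascular endothelial primary cells taken at 24 hours after compound exposure. Activity was fitted in both directions relative to DMSO, which served as negative control.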

Read-out in assay [6]: Human Leukocyte Antigen - DR isotype (HLADR), HLA-DRA (gene 3122)
Description: BSK_3C_HLADR: BioMAP Diversity Plus: 3C Assay for Human Leukocyte Antigen - DR isotype (HLADR) Biomarker Activity (AID 2283019). Conditions: primary human endothelial cells (HUVEC); actives raise or lower the signal. Summed up: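 Primary human umbilical vein endothelial cells (3C system) were dosed with compound and cell-surface HLA-DR was quantified by ELISA at 24 h. Activity was fitted bidirectionally against DMSO as negative control and baseline.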

Read-out in assay [7]: Interleukin-8 (IL8), CXCL8 (gene 3576)
As to the kind of experiment: BSK_3C_IL8: BioMAP Diversity Plus: 3C Assay for Interleukin-8 (IL8) Biomarker Activity (AID 2283020). Conditions: primary human endothelial cells (HUVEC); actives raise or lower the signal. In a few lines:
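ELISA read-out of IL-8 from human umbilical vein endothelium, measured 24 h after chemical dosing. Activity is expressed relative to DMSO negative control, with both increases and decreases fitted.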

Read-out in assay [8]: Monokine induced gamma interferon (MIG), CXCL9 (gene 4283)
As to the kind of experiment: BSK_3C_MIG: BioMAP Diversity Plus: 3C Assay for Monokine induced gamma interferon (MIG) Biomarker Activity (AID 2283021). Conditions: primary human endothelial cells (HUVEC); actives raise or lower the signal. In a few lines: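 Read-out is ELISA detection of MIG on human umbilical vein endothelial cells, taken 24 h after dosing. Gain or loss of signal was scored relative to DMSO controls using bidirectional curve fitting.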

Read-out in assay [9]: Matrix Metallopeptidase 1 (MMP1), MMP1 (gene 4312)
As to the kind of experiment: BSK_BE3C_MMP1: BioMAP Diversity Plus: BE3C Assay for Matrix Metallopeptidase 1 (MMP1) Biomarker Activity (AID 2283024). Conditions: primary human bronchial epithelial cells; actives raise or lower the signal. In a few lines: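 Human bronchial epithelial cells (BE3C system) exposed to compound for 24 h; MMP1 then quantified by ELISA. Activity was fitted in both directions relative to DMSO.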

A short description of assay [10]: BSK_3C_Vis: BioMAP Diversity Plus: 3C Assay for Morphology Visualization (AID 2283025).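 For AC50: light microscopy image of cell morphology used as background control.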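 Note: fitted both ways so gain or loss versus DMSO counts.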 Conditions: primary human endothelial cells (HUVEC). Summed up: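 Chemicals were added to primary human umbilical vein endothelium, cells were incubated 24 h, and morphology was then visualized by light microscopy. Gain or loss of signal was fitted bidirectionally relative to DMSO.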

Read-out in assay [11]: Pselectin, SELP (gene 6403)
As to the kind of experiment: BSK_4H_Pselectin: BioMAP Diversity Plus: 4H Assay for Pselectin Biomarker Activity (AID 2283026). Conditions: primary human endothelial cells (HUVEC); actives raise or lower the signal. Summed up:
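ELISA read-out of P-selectin on human umbilical vein endothelium after 24 h of dosing. Values derive from bidirectional fitting relative to DMSO. Parallel SRB protein staining flagged overt cytotoxicity.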

The nature of assay [12]: BSK_4H_SRB: Viability Assessment in the BioMAP Diversity Plus: 4H Assay (AID 2283027).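 For AC50: curves fitted both ways versus DMSO so AC50 may be loss or gain.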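 Note: cells exposed to compound for 24 h before staining.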 Conditions: primary human endothelial cells (HUVEC). Summed up: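 Human umbilical vein endothelial cells, 24 h after chemical dosing; total protein measured by 0.1% sulforhodamine B staining after 10% TCA fixation, read at 560 nm. Bidirectional fitting against DMSO.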
Assay [13] in a line: BSK_BE3C_SRB: Viability Assessment in the BioMAP Diversity Plus: BE3C Assay (AID 2283028). Conditions: primary human bronchial epithelial cells. In a few lines: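 Human primary bronchial epithelial cells were exposed to test chemicals for 24 h. Total protein in parallel cultures was then measured by staining with 0.1% sulforhodamine B after 10% TCA fixation, with absorbance read at 560 nm. Activity was fitted bidirectionally against DMSO.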

Read-out in assay [14]: Thrombomodulin, THBD (gene 7056)
Description: BSK_3C_Thrombomodulin: BioMAP Diversity Plus: 3C Assay for Thrombomodulin Biomarker Activity (AID 2283029). Conditions: primary human endothelial cells (HUVEC); actives raise or lower the signal. Summed up:
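Read-out is ELISA of thrombomodulin on human umbilical vein endothelium 24 h after chemical dosing. Gain or loss of signal is scored relative to DMSO. Overt cytotoxicity is checked in parallel cultures by sulforhodamine B staining.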

The target in assay [15] is Retinoic acid receptor RXR-alpha (Homo sapiens) (UniProt P19793). As to the kind of experiment: ATG_RXRa_TRANS: Attagene TRANS-FACTORIAL HepG2 Assay for human Retinoid X Receptor alpha (RXRa) (AID 2283012; active = hit-call score of the fitted dose curve at least 0.9, where 1 is the maximum). In a few lines: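 Transient transfection of human HepG2 with multiple GAL4-UAS reporter constructs; 24 h compound exposure; total RNA isolated, reverse-transcribed, PCR-amplified, 6-FAM labelled, HpaI-cut, resolved by capillary electrophoresis. Positive-direction fit versus DMSO.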
Sequence of Retinoic acid receptor RXR-alpha (Homo sapiens) (P19793 whole entry, looked up, the tested form may be a part): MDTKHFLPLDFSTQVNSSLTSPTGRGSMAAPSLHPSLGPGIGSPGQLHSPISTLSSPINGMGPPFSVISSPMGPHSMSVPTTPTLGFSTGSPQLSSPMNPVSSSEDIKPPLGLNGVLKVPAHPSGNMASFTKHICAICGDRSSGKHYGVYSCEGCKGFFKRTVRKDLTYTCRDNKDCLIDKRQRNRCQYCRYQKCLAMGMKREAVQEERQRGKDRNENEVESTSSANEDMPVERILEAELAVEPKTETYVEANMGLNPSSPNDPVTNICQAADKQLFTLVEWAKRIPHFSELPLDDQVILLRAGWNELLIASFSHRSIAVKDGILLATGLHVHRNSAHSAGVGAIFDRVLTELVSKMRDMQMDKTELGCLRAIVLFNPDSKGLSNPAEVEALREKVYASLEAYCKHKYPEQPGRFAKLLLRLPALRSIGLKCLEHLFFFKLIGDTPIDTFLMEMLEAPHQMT

For assay [16], the target named is human Retinoid X Receptor beta (RXRb), RXRB (gene 6257) (UniProt P28702). As to the kind of experiment: ATG_RXRb_TRANS: Attagene TRANS-FACTORIAL HepG2 Assay for human Retinoid X Receptor beta (RXRb) (AID 2283013; active = hit-call score of the fitted dose curve at least 0.9, where 1 is the maximum). Summed up:
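Transfect HepG2 with GAL4-UAS multi-reporter constructs (chimeric NR-Gal4, TRANS format); dose compound 24 h; isolate RNA, RT-PCR, FAM primer extension, HpaI digest; quantify by capillary electrophoresis; positive direction vs DMSO.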

Assay [17] concerns the target human Thyroid Receptor alpha (THRa1), THRA (gene 7067) (UniProt P10827). As to the kind of experiment: ATG_THRa1_TRANS: Attagene TRANS-FACTORIAL HepG2 Assay for human Thyroid Receptor alpha (THRa1) (AID 2283014; active = hit-call score of the fitted dose curve at least 0.9, where 1 is the maximum). In a few lines: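 HepG2 cells transiently transfected with multiplexed GAL4-UAS reporter units for exogenous chimeric THRa1-Gal4; reporter mRNA measured 24 h after dosing by RT-PCR, 6-FAM labelling, HpaI digestion and capillary electrophoresis. Gain-of-signal fitted versus DMSO baseline.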

For assay [18], the target named is human Vitamin D Receptor (VDR), VDR (gene 7421) (UniProt P11473). As to the kind of experiment: ATG_VDR_TRANS: Attagene TRANS-FACTORIAL HepG2 Assay for human Vitamin D Receptor (VDR) (AID 2283022; active = hit-call score of the fitted dose curve at least 0.9, where 1 is the maximum). In a few lines: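 HepG2 cells were transiently transfected with multiple GAL4-UAS reporter units, so signal reflects exogenous chimeric receptor-Gal4 activity. After 24 h compound exposure, reporter mRNA was measured by RT-PCR, fluorescent labelling and capillary electrophoresis, fitted for gain of signal versus DMSO.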
Sequence of human Vitamin D Receptor (VDR), VDR (gene 7421) (P11473 whole entry, looked up, the tested form may be a part): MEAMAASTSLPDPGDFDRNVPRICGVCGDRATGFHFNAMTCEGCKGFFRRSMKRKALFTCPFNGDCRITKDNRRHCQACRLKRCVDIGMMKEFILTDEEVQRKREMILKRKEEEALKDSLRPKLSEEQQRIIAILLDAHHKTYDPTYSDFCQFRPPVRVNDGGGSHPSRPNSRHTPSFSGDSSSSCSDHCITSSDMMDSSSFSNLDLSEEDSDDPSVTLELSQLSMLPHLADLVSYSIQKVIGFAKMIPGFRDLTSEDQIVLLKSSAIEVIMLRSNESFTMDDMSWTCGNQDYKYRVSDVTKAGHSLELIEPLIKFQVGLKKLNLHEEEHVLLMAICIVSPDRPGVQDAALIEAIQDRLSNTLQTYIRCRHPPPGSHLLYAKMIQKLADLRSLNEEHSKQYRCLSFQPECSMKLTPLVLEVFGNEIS

A short description of assay [19]: BSK_3C_SRB: Viability Assessment in the BioMAP Diversity Plus: 3C Assay (AID 2283023).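 Note: fitted both ways against DMSO so a hit may be signal rise or drop.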 Conditions: primary human endothelial cells (HUVEC). In a few lines:
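Primary human umbilical vein endothelial cells in the 3C system were read 24 h after compound dosing. Total protein was stained with 0.1% sulforhodamine B after 10% TCA fixation and read at 560 nm, with bidirectional fitting against DMSO as baseline.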

Results filed as inconclusive are left out. Calls of active or inactive are those of the source. Rule for the calls, unless noted: active = hit-call score of the fitted dose curve at least 0.9, where 1 is the maximum; inactive = score below 0.9.

Data on nine compounds can be found in PubChem BioAssay (EPA / NIEHS).

Sequence of human Retinoid X Receptor beta (RXRb), RXRB (gene 6257) (P28702 whole entry, looked up, the tested form may be a part): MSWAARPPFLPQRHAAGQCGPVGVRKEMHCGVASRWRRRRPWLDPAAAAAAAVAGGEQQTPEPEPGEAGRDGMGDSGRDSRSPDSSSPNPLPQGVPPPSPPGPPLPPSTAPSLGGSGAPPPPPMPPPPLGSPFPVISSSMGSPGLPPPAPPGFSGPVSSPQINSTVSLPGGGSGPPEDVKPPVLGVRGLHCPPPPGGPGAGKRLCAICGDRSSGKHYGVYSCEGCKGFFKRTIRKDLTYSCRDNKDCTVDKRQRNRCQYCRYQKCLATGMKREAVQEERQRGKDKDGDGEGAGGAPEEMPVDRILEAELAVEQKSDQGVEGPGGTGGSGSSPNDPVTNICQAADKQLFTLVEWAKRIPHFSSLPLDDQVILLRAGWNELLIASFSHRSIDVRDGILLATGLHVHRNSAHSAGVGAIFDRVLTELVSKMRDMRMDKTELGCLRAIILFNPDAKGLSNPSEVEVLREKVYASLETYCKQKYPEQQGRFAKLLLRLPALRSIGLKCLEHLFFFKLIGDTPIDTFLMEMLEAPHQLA
Sequence of human RAR-related Orphan Receptor gamma (RORg), RORC (gene 6097) (P51449 whole entry, looked up, the tested form may be a part): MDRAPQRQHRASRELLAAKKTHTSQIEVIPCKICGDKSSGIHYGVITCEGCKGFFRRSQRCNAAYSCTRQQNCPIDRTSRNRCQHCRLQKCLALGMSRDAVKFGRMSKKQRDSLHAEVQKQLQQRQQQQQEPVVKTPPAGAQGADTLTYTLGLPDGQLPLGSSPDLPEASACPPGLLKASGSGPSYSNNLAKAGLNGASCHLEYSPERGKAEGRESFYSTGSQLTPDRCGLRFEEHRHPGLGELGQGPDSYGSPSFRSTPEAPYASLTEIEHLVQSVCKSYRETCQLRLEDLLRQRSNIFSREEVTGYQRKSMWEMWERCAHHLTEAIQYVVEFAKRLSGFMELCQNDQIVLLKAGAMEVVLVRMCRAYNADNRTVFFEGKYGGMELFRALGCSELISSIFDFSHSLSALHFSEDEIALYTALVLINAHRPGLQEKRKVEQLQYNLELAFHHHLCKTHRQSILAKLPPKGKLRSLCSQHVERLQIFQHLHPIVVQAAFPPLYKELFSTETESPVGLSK
Sequence of E-selectin (Homo sapiens) (P16581 whole entry, looked up): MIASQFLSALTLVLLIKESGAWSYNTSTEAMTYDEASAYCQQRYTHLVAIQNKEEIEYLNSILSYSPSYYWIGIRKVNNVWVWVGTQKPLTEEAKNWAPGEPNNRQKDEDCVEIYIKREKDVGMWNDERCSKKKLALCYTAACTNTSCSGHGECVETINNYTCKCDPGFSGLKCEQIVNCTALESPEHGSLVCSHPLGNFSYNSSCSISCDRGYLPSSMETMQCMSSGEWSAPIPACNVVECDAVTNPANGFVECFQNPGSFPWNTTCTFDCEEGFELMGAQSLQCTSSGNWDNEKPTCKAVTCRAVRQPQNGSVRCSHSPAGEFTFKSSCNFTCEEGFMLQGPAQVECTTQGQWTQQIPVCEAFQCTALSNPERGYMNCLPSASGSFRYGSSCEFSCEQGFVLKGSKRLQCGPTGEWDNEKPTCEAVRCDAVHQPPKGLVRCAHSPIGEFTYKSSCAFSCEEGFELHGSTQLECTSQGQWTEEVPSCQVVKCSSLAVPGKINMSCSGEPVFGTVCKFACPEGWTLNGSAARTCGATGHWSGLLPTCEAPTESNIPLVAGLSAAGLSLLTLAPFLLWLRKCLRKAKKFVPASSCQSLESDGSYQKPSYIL
Sequence of human Thyroid Receptor alpha (THRa1), THRA (gene 7067) (P10827 whole entry, looked up, the tested form may be a part): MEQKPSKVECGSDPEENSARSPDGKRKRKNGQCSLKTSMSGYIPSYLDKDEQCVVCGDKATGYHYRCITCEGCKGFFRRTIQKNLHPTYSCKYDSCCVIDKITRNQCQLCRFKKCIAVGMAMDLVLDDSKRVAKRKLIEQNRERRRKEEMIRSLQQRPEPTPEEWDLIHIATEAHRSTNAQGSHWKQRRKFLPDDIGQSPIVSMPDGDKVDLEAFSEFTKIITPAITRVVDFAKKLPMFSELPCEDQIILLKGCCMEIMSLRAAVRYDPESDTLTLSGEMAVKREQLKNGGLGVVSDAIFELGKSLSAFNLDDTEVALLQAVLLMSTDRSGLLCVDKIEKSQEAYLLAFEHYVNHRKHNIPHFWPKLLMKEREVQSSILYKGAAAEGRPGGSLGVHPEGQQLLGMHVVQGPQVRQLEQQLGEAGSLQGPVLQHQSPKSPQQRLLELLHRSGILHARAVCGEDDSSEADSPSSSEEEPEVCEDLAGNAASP

As to `c1ccc(OP(Oc2ccccc2)Oc2ccccc2)cc1`, the compound was called inactive in assay [1], in assay [2], in assay [3], in assay [4], in [5] and in assay [6]. The result in assay [7], in assay [8], in assay [9], in assay [10], in [11] and in [12] was inactive. The result in [13] and in [14] was inactive.
For orientation: AC50 means the concentration giving half of the maximal activity seen. For `CCOP(=S)(OCC)SCSc1ccc(Cl)cc1`, the compound was classed as inactive in assay [15], in assay [17], in [2], in assay [4], in [7] and in assay [8]. Besides, the outcome in assay [9], in [10], in assay [12], in assay [13] and in assay [14] was inactive. Moreover, the AC50 is 13.5 µM (active) in assay [16]; 0.212 µM (active) in assay [3]; 8.96 µM (active) in assay [5]; 27.5 µM (active) in assay [6]; 12.6 µM (active) in assay [11].
Consider `N#Cc1cc([N+](=O)[O-])ccc1N`, for which the outcome in assay [1], in assay [15], in assay [16], in assay [2], in assay [3] and in assay [4] was inactive. Also, the result in assay [5], in [6], in assay [7], in assay [8], in assay [18] and in [9] was inactive. For the same compound, the outcome in assay [10], in assay [11], in assay [12], in assay [13] and in assay [14] was inactive.
In the case of `O=C(O)C(F)(F)OC(F)(F)C(F)(F)OC(F)(F)F`, the outcome in assay [1], in assay [15], in [16], in [17], in assay [2] and in [3] was inactive. Besides, the outcome in assay [4], in assay [5], in [6], in [7], in assay [8] and in assay [18] was inactive. Moreover, the outcome in [19], in assay [9], in assay [11], in assay [12], in assay [13] and in assay [14] was inactive.
Regarding `Nc1ccc(Sc2ccc(N)cc2)cc1`, the result in assay [1], in assay [15], in assay [16] and in assay [18] was inactive.
In the case of `Cc1ccc(N)cc1N`, the call in assay [1], in assay [15], in [16], in assay [2], in assay [3] and in assay [4] was inactive. For the same compound, the outcome in assay [5], in assay [6], in assay [7], in assay [8], in assay [19] and in assay [9] was inactive. Moreover, the outcome in [10], in assay [11], in assay [12], in assay [13] and in assay [14] was inactive.
As for `NNC(N)=S`, the compound was called inactive in assay [1], in assay [15], in assay [16] and in assay [18].
As for `O=P(OCC(Br)CBr)(OCC(Br)CBr)OCC(Br)CBr` (stereo unspecified), the call in assay [15], in assay [16], in assay [17], in [8], in assay [11] and in assay [13] was inactive. Besides, in assay [14], the result was inactive. Moreover, the AC50 in [2] was 17.4 µM (active); in assay [3] it was 29.3 µM (active); in assay [4] it was 17.4 µM (active); in assay [5], 3.45 µM (active); in [7], 17.4 µM (active); in assay [19], 10.3 µM (active). In addition, the AC50 in assay [9] was 3.88 µM (active); in assay [10], 12.4 µM (active); in assay [12] it was 1.54 µM (active).
Regarding `CC(Cl)(Cl)C(=O)O`, the compound was called inactive in assay [1], in [15], in [17], in [2], in assay [3] and in [4]. The result in [6], in [7], in [8], in assay [9], in assay [10] and in assay [11] was inactive. Moreover, the outcome in [12], in assay [13] and in assay [14] was inactive.
